pPAFAH inh = pPAFAH enzyme inhibitors, primary screen, biochemical, fluorescence polarization, human. inhibition, % at 3.39 µM. hit rate 1.5% among 330,000. Platelet-activating factor acetylhydrolase (Homo sapiens), Q13093. AID 463082, 2010. recombinant pPAFAH, FP-rhodamine probe fluorescence polarization;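 active means inhibition above the mean inhibition across the screen plus 3 SD, cut at about 25% in these data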;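 further: inhibitors block binding of the rhodamine activity-based probe so polarization drops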
PAFAH2 FP inh = PAFAH2 enzyme inhibitors, primary screen, biochemical, fluorescence polarization, human. Platelet-activating factor acetylhydrolase 2, cytoplasmic (Homo sapiens), Q99487. recombinant PAFAH2, FP-rhodamine activity probe. inhibition, % at 3.39 µM. hit rate 0.99% among 340,000;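 active means inhibition above the mean over all tested compounds plus 3 SD, cut at about 30% in these data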;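 further: inhibitors block probe labeling of enzyme so polarization drops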
PKA-R1A act = activators of PKA-R1A holoenzyme, primary screen, biochemical, fluorescence polarization, Cy5-IP20, bovine R1A, mouse PKAc; cAMP-dependent protein kinase type I-alpha regulatory subunit (Bos taurus) + …; PKA-R1A dissociation; scaled: DMSO 0%, 113 µM cGMP 100%; activation, % at 11.4 µM; hit rate 0.083% among 340,000; AID 504707, 2011;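 active means percent activation above the mean of all tested compounds plus 3 SD, cut at about 19% in these data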;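 further: higher means more PKAc released from R1A so a rise in polarization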
PKA-R2B act = activators of PKA-R2B holoenzyme, primary screen, biochemical, fluorescence polarization, Cy5-IP20, human. cAMP-dependent protein kinase catalytic subunit beta (Homo sapiens) + cAMP-dependent …. PKA-R2B holoenzyme dissociation; R2B truncated from residue 108, S112A mutant; 0% DMSO only, 100% 113 µM cGMP. activation, % at 11.4 µM. hit rate 0.079% among 340,000;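 active means activation above a cutoff set at the mean over all compounds plus 3 SD, cut at about 18% in these data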;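 further: higher means more holoenzyme dissociation and a rise in polarization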
Target sequence (P31323 whole entry, looked up, other chains not shown, the tested form may be a part): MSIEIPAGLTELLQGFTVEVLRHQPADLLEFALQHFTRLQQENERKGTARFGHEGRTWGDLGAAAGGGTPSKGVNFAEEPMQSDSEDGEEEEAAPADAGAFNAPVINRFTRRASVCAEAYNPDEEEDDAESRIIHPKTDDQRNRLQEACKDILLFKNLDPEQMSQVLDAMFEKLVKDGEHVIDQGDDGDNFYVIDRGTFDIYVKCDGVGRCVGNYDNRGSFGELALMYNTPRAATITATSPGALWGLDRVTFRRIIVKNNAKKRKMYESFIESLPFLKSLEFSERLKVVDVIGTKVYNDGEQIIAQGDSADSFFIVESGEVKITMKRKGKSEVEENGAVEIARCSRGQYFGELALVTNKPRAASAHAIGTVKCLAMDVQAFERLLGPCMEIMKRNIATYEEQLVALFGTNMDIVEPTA
PAFAH1B2 FP inh = PAFAH1B2 enzyme inhibitors, primary screen, biochemical, fluorescence polarization, human | recombinant PAFAH1B2, FP-rhodamine activity probe | inhibition, % at 3.39 µM | hit rate 1.2% among 340,000 | Platelet-activating factor acetylhydrolase IB subunit alpha2 (Homo sapiens), P68402;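 active means inhibition above the mean of all tested compounds plus 3 SD, cut at about 24% in these data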
PAFAH1B3 FP inh = PAFAH1B3 enzyme inhibitors, primary screen, biochemical, fluorescence polarization, human | Platelet-activating factor acetylhydrolase IB subunit alpha1 (Homo sapiens), Q15102 | recombinant PAFAH1B3, FP-rhodamine probe | inhibition, % at 3.39 µM | hit rate 0.28% among 340,000 | AID 492972, 2010;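 active means inhibition above the screen-wide average of all tested compounds plus 3 SD, cut at about 25% in these data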
Target sequence (Q15102 whole entry, looked up): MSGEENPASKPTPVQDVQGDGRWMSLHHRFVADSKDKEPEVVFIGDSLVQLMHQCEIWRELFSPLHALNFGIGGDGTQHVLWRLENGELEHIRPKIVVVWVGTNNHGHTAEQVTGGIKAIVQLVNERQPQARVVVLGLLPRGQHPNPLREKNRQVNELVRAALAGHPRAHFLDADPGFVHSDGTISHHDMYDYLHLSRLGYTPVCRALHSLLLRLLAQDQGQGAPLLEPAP
Of the large screens only hits and unclear results are named; the others gave an inactive call. In the library only some 2.6% were active in any assay of this set; here they are far more common.

COc1ccccc1N1CCN(C2CCCN(C(=O)CCC(=O)N(C)C)C2)CC1 (stereo not drawn)	none
O=C(Nc1ccccn1)c1ccc(S(=O)(=O)c2ccc(Cl)cc2)cc1	PAFAH1B2 FP inh 24.5
Cc1cccc2cc(C(c3nnnn3Cc3ccccc3)N3CCN(C)CC3)c(=O)[nH]c12 (stereo not drawn)	none
c1ccc(SCc2cc(-c3ccccc3)no2)cc1	PAFAH1B2 FP inh 26
Cc1ccc(NS(=O)(=O)c2ccc(CCC(=O)NCc3ccccn3)cc2)cc1	pPAFAH inh 31.9
COc1ccc(OC)c(NC(=O)COC(=O)c2ccc(OC)c(S(=O)(=O)N3CCOCC3)c2)c1	none
COc1cc(CNc2ccc(N3CCCCC3)cc2)ccc1OCC(=O)NC(C)(C)C	none
CCCCOc1ccc(CNC(=O)NS(=O)(=O)c2ccc(OCC(C)C)cc2)cc1	PAFAH1B2 FP inh 59
COc1cc(Cl)cc(C(c2c(C(=O)O)[nH]c3ccccc23)c2c(C(=O)O)[nH]c3ccccc23)c1O	PAFAH1B2 FP inh 83
CN(CC(=O)Nc1ccccc1C(F)(F)F)C(=O)Cc1ccc(S(=O)(=O)N2CCOCC2)s1	none
COc1cc(C=C2C(=O)c3ccccc3C2=O)cc(OC)c1	none
CN(C)S(=O)(=O)N1C(=O)c2ccccc2C1=O	none
Fc1ccc(-c2n[nH]c(=S)n2Cc2ccccc2)cc1	PAFAH1B2 FP inh 28
Cc1ccc([C@H]2C[C@H](O)[C@@H](n3cc(C4CC4)nn3)CN2C(=O)C2CCCCC2)cc1	none (no result: pPAFAH inh, PAFAH2 FP inh, PAFAH1B2 FP inh, PAFAH1B3 FP inh)
Cc1cccc(NC(=O)C(C)Oc2ccc(C)nc2[N+](=O)[O-])c1 (stereo not drawn)	none
O=C(COC(=O)CC1CC2CCC1C2)Nc1cc([N+](=O)[O-])ccc1F (stereo not drawn)	PAFAH2 FP inh 49.0, PAFAH1B2 FP inh 42.3
CC(C)NS(=O)(=O)c1ccc(CCC(=O)NCc2ccccn2)cc1	none
C=CCNC(=O)C1CCN(S(=O)(=O)c2ccc(Br)cc2)CC1	PAFAH1B2 FP inh 33
C[C@H](CO)N1C[C@H](C)[C@@H](CN(C)S(C)(=O)=O)Oc2ccc(NC(=O)CCC(F)(F)F)cc2C1=O	none
COc1ccc(-n2cc3c(-c4cccc(Br)c4)nnc(C)c3n2)cc1	none
O=C(O)c1cc([N+](=O)[O-])ccc1NCCCc1ccccc1	pPAFAH inh 26.6, PAFAH1B2 FP inh 50.5
COc1ccc(CCN2CC(C(=O)OCc3ccccc3Cl)CC2=O)cc1OC (stereo not drawn)	none (no result: pPAFAH inh)
COc1ccc2[nH]c(C(=O)NCCN3CCOCC3)cc2c1	PAFAH1B2 FP inh 36
Cc1cnc(C(=O)OCC(=O)NC23CC4CC(CC(C4)C2)C3)cn1	none
CCOC(=O)c1c2c(n(Cc3ccccc3)c1C)C(=O)C(=O)c1ccccc1-2	PAFAH2 FP inh 51.9, PAFAH1B2 FP inh 30.4, PAFAH1B3 FP inh 78.6 (no result: pPAFAH inh)
O=C(CSc1ccc2ccccc2c1)NCc1cccs1	PAFAH1B2 FP inh 26
CCCCOc1ccc(S(=O)(=O)NC(=O)NCc2ccc(OCCC)cc2)cc1	PAFAH1B2 FP inh 42
O=C(NNS(=O)(=O)c1ccc(Cl)cc1)c1cc(-c2ccccc2)n[nH]1	none
O=C(Nc1ccc(NC(=O)c2cccs2)c(Cl)c1)c1cccs1	none
Cc1ccc(C=C2C(Cl)=C(Cl)C(Cl)=C2Cl)cc1	pPAFAH inh 41 (no result: PAFAH2 FP inh, PKA-R1A act, PKA-R2B act, PAFAH1B2 FP inh, PAFAH1B3 FP inh)
Cc1cccc2c(N=NC(=O)c3ccc(NS(=O)(=O)c4cccs4)cc3)c(O)[nH]c12	pPAFAH inh 28, PAFAH1B2 FP inh 39
COc1ccc(C(=O)N/N=C/c2cccc3cccnc23)cc1	none
CCc1nnc(NC(=O)CSc2nc3[nH]c(=O)cc(O)c3s2)s1	none
Oc1c(I)cc(I)c2cccnc12	pPAFAH inh 33.0
Cc1ccc(NC(=O)CSc2nnc(-c3ccoc3C)n2CCCN(C)C)cc1Cl	none
CCOC(=O)c1sc(N2C(=O)C(O)=C(C(=O)c3ccc(C)o3)C2c2cccc([N+](=O)[O-])c2)nc1C (stereo not drawn)	PAFAH2 FP inh 47
CC(c1nc2scc(-c3ccccc3)c2c(=O)[nH]1)N1CCN(CC(=O)NC2CC2)CC1 (stereo not drawn)	none (no result: pPAFAH inh)
COc1ccc(CN2CCNC(=O)C2CC(=O)N(C)Cc2nonc2C)c(F)c1 (stereo not drawn)	none
Cc1ccc(SCC(=O)OCC(=O)NCc2cccs2)cc1	PAFAH1B2 FP inh 28
Cc1ccc(S(=O)(=O)Nc2ccc(Cl)cc2C(=O)c2ccccc2)cc1	PAFAH1B2 FP inh 27.5
CC(C)CCNC(=O)c1ccc(-n2cnc3cccnc32)cc1	none
Cc1cnc(C(=O)OCC(=O)c2ccc[nH]2)cn1	none
Fc1ccc(-c2c[nH]c(=S)n2Cc2ccccc2)cc1	PAFAH1B2 FP inh 27
O=C(O)c1cccc(-n2cccc2/C=C2/NC(=O)N(c3ccc(Cl)cc3)C2=O)c1	PAFAH2 FP inh 72, PAFAH1B2 FP inh 28, PAFAH1B3 FP inh 36 (no result: pPAFAH inh)
O=C(NNC(=O)c1cc(Cl)nc2ccccc12)c1ccccc1F	none
CC1(C)CC2CC(C)(CN2C(=O)Cc2ccccc2)C1 (stereo not drawn)	none
O=C1C=C(NCc2ccccc2)c2ccccc2C1=O	PAFAH2 FP inh 53.2, PAFAH1B2 FP inh 26.8, PAFAH1B3 FP inh 60.2 (no result: pPAFAH inh)
Cc1ccc(CCNC(=O)C2CCC(=O)N2C2CCCC2)cc1 (stereo not drawn)	PAFAH1B2 FP inh 27
CC(C)(c1ccccc1)c1ccc(OCCN2CCOCC2)cc1	pPAFAH inh 26.6
COCCCn1c(SCc2ccc(OC)cc2)nc2cc(OC)c(OC)cc2c1=N	pPAFAH inh 25
COc1ccccc1Cc1noc(-c2cc(Cl)ccc2OC)n1	pPAFAH inh 29.0
O=c1[nH][nH]c2c(N=Cc3ccccc3O)ccc(F)c12	PAFAH2 FP inh 62.2, PAFAH1B2 FP inh 40.5, PAFAH1B3 FP inh 61.2 (no result: pPAFAH inh)
O=C(NCCc1ccc(Cl)cc1)C1CCCN1C(=O)Nc1ccccc1 (stereo not drawn)	PAFAH1B2 FP inh 26
Oc1ccc(N2CCN(C(c3cccs3)c3nnnn3CCc3ccccc3)CC2)cc1 (stereo not drawn)	pPAFAH inh 30.1
O=C(CCCN1C(=O)c2cccc3cccc(c23)C1=O)NCc1cccnc1	none
CC(=O)NNC(=O)CCC(=O)Nc1ccccc1	none
CCN(CC(=O)Nc1sc2c(c1C#N)CCC(C)C2)Cc1nc2ccccc2c(=O)[nH]1 (stereo not drawn)	PAFAH1B2 FP inh 27
CS(=O)(=O)N1CC(C(=O)O)Oc2ccc(CC(=O)O)cc21 (stereo not drawn)	none
O=C(CCc1nnc(CCCc2ccccc2)o1)NCCc1ccccc1	PAFAH1B2 FP inh 24.4
C[C@@H]1CN([C@@H](C)CO)C(=O)CCCn2nncc2CO[C@@H]1CN(C)C(=O)c1ccccc1	none (no result: pPAFAH inh, PAFAH2 FP inh, PAFAH1B2 FP inh, PAFAH1B3 FP inh)
